# About 79,000 compounds went through this panel and 15% of them were active in at least one assay; those are over-represented in the sample as a whole. Values without a mark were called inactive. Active and inactive are the calls of the source. Rule as the data show it: active = growth inhibition above about 70%; inactive = the rest.
# Key:
# [1] = NCI Yeast Anticancer Drug Screen. Data for the rad50 strain (AID 155);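 also: 0% = growth of vehicle-only cultures of the same strain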; details: S. cerevisiae rad50 strain growth inhibition; at 50.0 µM; active compounds read high
# Procedure, shortened: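 Yeast carrying a defined DNA repair defect were exposed to test compounds, and growth was compared with vehicle-treated controls to give percent inhibition.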
# [2] = NCI Yeast Anticancer Drug Screen. Data for the mec2-1 strain (AID 157); details: S. cerevisiae mec2-1 strain, at 50.0 µM, active compounds read high
# Procedure, shortened: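 Test agents were screened against the mec2-1 yeast strain, with defined DNA repair or cell cycle alteration. Growth was scored as inhibition against vehicle-only controls.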
# [3] = NCI Yeast Anticancer Drug Screen. Data for the sgs1 mgt1 strain (AID 161);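 also: 0% = growth of cultures given vehicle only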; details: S. cerevisiae sgs1 mgt1 strain, at 50.0 µM, active compounds read high
# Procedure, shortened: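 Mutant yeast exposed to compound; growth scored against vehicle-only wells.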
# [4] = NCI Yeast Anticancer Drug Screen. Data for the cln2 rad14 strain (AID 165);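 also: 0% = growth equal to vehicle treated cultures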; details: S. cerevisiae cln2 rad14 strain, at 50.0 µM, active compounds read high
# Procedure, shortened: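 Growth of compound-exposed yeast (cln2 rad14 genotype) measured and expressed as inhibition relative to vehicle.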
# [5] = NCI Yeast Anticancer Drug Screen. Data for the bub3 strain (AID 167); details: S. cerevisiae bub3 mutant strain, at 50.0 µM, active compounds read high
# Procedure, shortened: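 Compounds were applied to a genetically altered yeast strain carrying a cell-cycle control defect. Growth inhibition was scored against vehicle-treated controls.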
# [6] = NCI Yeast Anticancer Drug Screen. Data for the mlh1 rad18 strain (AID 175); details: S. cerevisiae mlh1 rad18 strain growth inhibition; at 50.0 µM; active compounds read high
# Procedure, shortened: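 In this whole-cell yeast screen, a strain with altered DNA damage repair is challenged with compound, and its growth is measured against matched vehicle-treated controls.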
Structure (SMILES),growth inhibition [1],growth inhibition [2],growth inhibition [3],growth inhibition [4],growth inhibition [5],growth inhibition [6]
CN1C2=C(CC3=C1CC(C)(C)CC3=O)C(=O)CC(C)(C)C2,-18.6%,-12.9%,-20.1%,-4.25%,-27.6%,-34.7%
Cc1ccc(NC(=O)CCC(=O)C2Cc3ccccc3C2=O)cc1C (centres undefined),-16%,-7.55%,-5.05%,21.3%,1.65%,3.85%
O=C1C=CC(Nc2ccc(Cl)c(Cl)c2)C1Nc1ccc(Cl)c(Cl)c1 (centres undefined),39.5%,36.1%,42.8%,28.6%,26.7%,45%
COC(=O)c1cc(C)cc(N(c2ccccc2[N+](=O)[O-])S(=O)(=O)c2ccc(C)cc2)c1C,15.9%,-9.35%,-25.3%,1.2%,-10.3%,-9%
Cc1ccc(C)c2c(CC(=O)O)c[nH]c12,-4.35%,-11.2%,-5.9%,-15.6%,6.05%,-2.5%
O=C1c2ccccc2CN(C(=Nc2ccccc2)Nc2ccccc2)c2ccccc21,15.1%,2.95%,-0.55%,-25.7%,-0.7%,14.9%
CCCCCCCCCCCCCCCC/C(C)=C\C(=O)OC,3.8%,20.3%,22.9%,-0.9%,28.9%,16.1%
CCCCc1cccc2c1OCO2,-18.6%,-0.6%,-7.75%,-9.75%,-12.5%,36.8%
OCC1OC(n2nc(-c3ccccc3)nc2-c2cnccn2)C(O)C(O)C1O (centres undefined),-37.4%,-35.8%,-31.4%,3.65%,-46.1%,-43.5%
C[N+](C)(C)CC(=O)c1ccc[nH]1,2.1%,-11.2%,14.9%,-0.8%,1.4%,13.1%
CCCCOC1OC[N+](C)(C)CC1(C)C (centres undefined),20.2%,-2.65%,-10.1%,3.7%,-0.45%,26.2%
N#Cc1c(-c2ccccc2)[nH]c2ccc(Cl)cc2c1=O,6.6%,-30.5%,-21.7%,-7.8%,-9.75%,-28.1%
Cc1ccnc(Nc2nnc(Nc3cc(C)ccn3)c3ccccc23)c1,-20.8%,-12.6%,-5.85%,-22%,-3.8%,-4.45%
COc1ccc(/C(Br)=C2\OC(=O)c3ccccc32)cc1,-7.95%,-19.9%,-13.4%,-35.1%,18.4%,-6.9%
CCOC(=O)NC(=O)c1cn(CCN2CCN(C(=O)CCCCCCCCCCC(=O)N3CCN(CCn4cc(C(=O)NC(=O)OCC)c(=O)[nH]c4=O)CC3)CC2)c(=O)[nH]c1=O,16.4%,4.15%,11.2%,-1.35%,-3.45%,8.55%
N#CC(C#N)N=Cc1ccncc1,14.2%,12.2%,-21.6%,-12.8%,-1.1%,-29.2%
COC(=O)C1=C(C(=O)OC)C2C=CC1C1C(Cl)=C(Cl)C21 (centres undefined),-12%,-0.95%,-10.7%,21.2%,33.6%,-34%
O=c1[nH]cc(F)c(=O)n1-c1ccco1,42.6%,67.5%,79.8% (active),-0.55%,52.2%,34.9%
O=C(O)COc1cc(Br)cc(Br)c1,1.4%,-14.2%,-7.55%,16%,-3.9%,-1.7%
CC(=O)Nc1ccc2c(=O)cc[nH]c2n1,13.7%,2.9%,2.4%,1.9%,-2.95%,31.2%

Structure (SMILES),growth inhibition [1],growth inhibition [2],growth inhibition [3],growth inhibition [4],growth inhibition [5],growth inhibition [6]
NC(=O)Cc1ccncc1,5.95%,-2.85%,-3.95%,-9.9%,-2.7%,1.55%
CC(C)(C)NC(=O)NC(C)(C)C,-15.1%,-7.95%,7.3%,14.8%,20.9%,4.45%
O/C=C(\Cl)CCl,17.2%,-7.15%,12.4%,11.9%,5.1%,16.2%
C/C(CC(O)(C(F)(F)F)C(F)(F)F)=N\N,-31.9%,-49.8%,-20.4%,-7.6%,-4.5%,-23.4%
CC1(C)CC[C@]2(C(=O)O)CC[C@]3(C)C(=CC[C@@H]4[C@@]5(C)CC[C@H](OC6OC(CO)C(O)C(O)C6OC6OC(CO)C(O)C(O)C6O)C(C)(C)[C@@H]5CC[C@]43C)[C@@H]2C1 (some centres undefined),86.8% (active),86.7% (active),87.1% (active),86.2% (active),84.3% (active),83.5% (active)
Cc1ccc(NC(=O)OC/C=C/c2ccccc2)cc1NC(=O)OC/C=C/c1ccccc1,17.9%,3.05%,9.05%,6.35%,-8.35%,24.1%
CC1(C)CC23C(=O)N(c4ccccc4)C(=Nc4ccccc4)NC2=CC(C#N)=C(C#N)C3O1 (centres undefined),2.6%,-3.9%,5.3%,23.9%,0.85%,-15.8%
O=C1c2ccccc2N2Oc3ccccc3C12c1ccccc1 (centres undefined),-3.45%,-13.2%,-16%,0.55%,-21.2%,18.8%
Cc1ccc(S(=O)(=O)CO)cc1,0.5%,-3.2%,14.3%,-51.5%,-27.9%,11%
COc1cc2ccc3c4cc(OC)c(OC(C)C)cc4cnc3c2cc1OC,-48.9%,-15.3%,-0.9%,29.6%,-10.5%,-4.45%
CCOC(=O)NC(=S)C1=C(N2CCOCC2)CCC1,-16.1%,-34.4%,1.95%,7.25%,-28.4%,6.45%
CCOC(=O)CCc1ccc(NC(=O)/C=C/c2ccc([N+](=O)[O-])o2)cc1,55%,29.1%,56.3%,53.8%,34.8%,36.7%
CC(=O)n1nnc(CC#N)c1-c1ccccc1,20.4%,7.5%,2.65%,5.1%,-23.2%,-15.3%
O=c1c2nn3c(=O)n(-c4ccccc4)c(=O)c3nn2c(=O)n1-c1ccccc1,-33%,-10.6%,-14.8%,-5.8%,-24.7%,-3.05%
CC1=CC=CNC1(N)Br (centres undefined),3.7%,4%,15.8%,19.4%,7.55%,-4.9%
CCCCC1(O)C(=O)N(c2ccccc2)N(c2ccccc2)C1=O,17.2%,11.1%,7.45%,13.1%,22.4%,4.2%
CC1CCCCCN1CCC(=O)c1ccccc1 (centres undefined),17.9%,25.1%,17.9%,19.2%,32.6%,8.65%
CCN(CC)CCCNc1cccc2nc(Cl)ccc12,12.1%,18.6%,37.2%,24.5%,2.65%,9.25%
Cn1c[n+](C)c([S-])n1,-13.2%,2.6%,-12.1%,-8.45%,3%,-5.25%
